Assay results from PubChem BioAssay (NCI).
Several values for one entry are separate records, joined by “and”; a condition that tells them apart may be missing. Identical values can stand only once. Compounds without any hit were thinned out: in the full panel of roughly 83,000, 20% have a hit.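 The test compound was applied at a single concentration to cells in 96-well plates for 48 hours, and percent growth was recorded.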 Activity calls are given as the source filed them. Rule for the calls: active = growth percent below 10; inactive = the rest.

System: HL-60(TB) leukemia
Assay: NCI-60 one-dose screen, 48 h (100 = growth as untreated, 0 = no growth, -100 = all killed)
Conditions: 10 µM unless noted

| SMILES | growth |
| --- | --- |
| O=C(O)c1ccccc1Cc1ccc(F)c2ccccc12 | 98.1% (inactive) and 91.1% (inactive) |
| CCN(CC)c1ccc2nc3ccc(=[N+](CC)CC)cc-3oc2c1 | -12.7% (active) |
| CC1(C)CN(Cc2ccccc2)CCN1Cc1ccccc1 | 100% (inactive) |
| Cc1ccc(NCCN(C)CC(C)O)c2c(=O)c3ccc(Cl)cc3sc12 (centres undefined) | 9.65% (active) |
| N#CCCN(NC(=O)OCc1ccccc1)C(=O)OCc1ccccc1 | 115% (inactive) |
| CC1(C)CC[C@]2(C(N)=O)CC[C@]3(C)C(=CC[C@@H]4[C@@]5(C)C/C(=C/c6cccnc6)C(=O)C(C)(C)[C@@H]5CC[C@]43C)[C@@H]2C1 | -24.7% [100 µM] (active) |
| COc1ccc(CN2c3ccccc3Sc3ccccc32)cc1F | -7.46% (active) |
| OC1CCC(Oc2cccc3cnc(Nc4ccc5nc[nH]c5c4)nc23)CC1 (centres undefined) | -26.1% (active) and 9% (active) |
| CC(=O)c1cccc(OC(=O)c2ccccc2)c1 | 79.9% (inactive) |
| CN(C)c1ccc(/C=C(\C#N)c2ccccc2)cc1 | -9.62% (active) and 16% (inactive) and 9.8% (active) |
| CC(C)=CCC[C@](C)(O)[C@H]1CC[C@]2(C)[C@@H]1CC[C@@H]1[C@@]3(C)Cc4nccnc4C(C)(C)[C@@H]3CC[C@]12C | 67.8% (inactive) |
| CN1CCN(Cc2ccc(NC(=O)c3ccc(C#N)c(C#Cc4cnc(N)c5ncccc45)c3)cc2C(F)(F)F)CC1 | 60.8% (inactive) |
| COc1cc(-c2cc(-c3cccs3)c(C#N)c(N3CCOCC3)n2)cc(OC)c1OC | 58.9% (inactive) |
| COc1cccc(-c2nc3sccn3c2-c2ccnc(NCCCNS(=O)(=O)c3ccc(C(F)(F)F)cc3)c2)c1 | 47.8% (inactive) |
| COc1ccc(-c2cc3ccc(N(C)C)cc3nc2N)c(F)c1 | -15.4% (active) |
| Cc1ccc(Nc2nnc(-c3cc(-c4ccncc4)n(-c4ccccc4)n3)s2)cc1 | 66.3% (inactive) |
| COc1cccc(CC(C)=C(c2ccc(OCCN(C)C)cc2)c2ccc(OCCN(C)C)cc2)c1 | -62.5% (active) |
| CCCCn1cnc2c(Sc3c([N+](=O)[O-])ncn3C)nc(N)nc21 | 54.3% (inactive) |
| O=c1c2cc(F)ccc2sc2c(NCCN3CCCCC3)nc3ccccc3c12 | 57% (inactive) |
| N#Cc1c(-c2ccccc2)cc(-c2ccccc2)n(CCC(=O)O)c1=O | 13.8% (inactive) |

| SMILES | growth |
| --- | --- |
| COc1ccc(C2=CC(c3ccc(OC)cc3Br)N3C=CSC3=N2)cc1 (centres undefined) | 61.4% (inactive) |
| COc1ccc(-c2nsc3c2NC(=O)CC3c2ccc3c(c2)OCCO3)cc1 (centres undefined) | 13% (inactive) |
| CCc1n(Cc2ccc3ccccc3c2)cc[n+]1Cc1ccc2ccccc2c1 | -54% (active) |
| Cc1cc2c(F)c(Oc3ncnc(Nc4ccc(N5C[C@@H](C)N[C@@H](C)C5)cc4)c3C#N)cc(F)c2[nH]1 | -54.6% (active) |
| COc1ccc(Cl)c([N+](=O)[O-])c1 | 98.6% (inactive) |
| Nc1c(C(=O)Nc2cccc3ccccc23)sc2nc3c(cc12)C(=O)CCC3 | 3.95% (active) |
| COc1ccc(-c2nnc(SCC(=O)Nc3ccc(C(=O)/C=C/c4ccccc4)cc3)n2-c2ccccc2)cc1OC | 65.3% (inactive) |
| Cc1cc(Nc2cccc(C(F)(F)F)c2)n2c(nc3ccccc32)c1C#N | 31.8% (inactive) |
| CCN1Cc2c(/C=C/c3ccccc3)nc3ccc(OC)cc3c2N(c2cccc(Cl)c2)C1 | 23.6% (inactive) |
| COc1ccc(-c2cc(C(=O)N=Nc3c(O)[nH]c4ccccc34)no2)cc1 | 91.8% (inactive) |
| C[C@@H](NC(=O)[C@@H](CC(=O)N1CCC(N2CCCCC2)CC1)N1C(=O)[C@@H](N2C(=O)OC[C@@H]2c2ccccc2)[C@H]1/C=C/c1cccc(Cl)c1)c1ccccc1 | 66.3% (inactive) |
| C/C(=N\NC(=O)c1ccccc1O)c1cccc(/C(C)=N/NC(=O)c2ccccc2O)n1 | 6.42% (active) |
| Cc1nc(/N=C(\N)NC(=O)Nc2cccc([N+](=O)[O-])c2)sc1C | 39.5% (inactive) |
| CCN(CC)CCNc1ccc(C)c2sc3ccccc3c(=O)c12 (tested in a mixture with another compound) | 10.1% (inactive) and 15.3% (inactive) |
| Cc1cc(N(CCCNc2ccnc3cc(Cl)ccc23)Cc2cccs2)nc(Cl)n1 | -3.12% (active) |
| CC(=O)c1cccc(NS(=O)(=O)c2ccc(C)cc2)c1 | 70.9% (inactive) |
| CS(=O)(=O)Nc1cc(-c2ccc3ncnc(Nc4c(Cl)ccc5c4OCO5)c3c2)cnc1Cl | -4.02% (active) |
| COc1cc(/C=C/C(=O)c2c(C)nc3ccccc3c2C)ccc1OCCCN1CCN(C(=O)c2ccco2)CC1 | 74.7% (inactive) |
| CC[C@@H](C[C@H](CCO)c1ccccc1)c1cc2ccccc2o1 | 92.5% (inactive) |
